# According to paper PMC4336329 (PLoS ONE, 2015):
# In all, about 310,000 compounds went through this assay and about 14,000 (4.5%) showed an effect of 50% or more. The effect is printed as a negative number. This excerpt belongs to a sample that is enriched for strong results.
# Target: human ether-à-go-go-related gene (hERG) potassium channel (human, UniProt Q12809)
# Assay: primary screen, population patch clamp on CHO cells stably expressing hERG; higher = less effect of the substance
# 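Further: peak tail current of the secondary pulse compared with the same well before compound.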
# Sequence of human ether-à-go-go-related gene (hERG) potassium channel (Q12809 whole entry, looked up): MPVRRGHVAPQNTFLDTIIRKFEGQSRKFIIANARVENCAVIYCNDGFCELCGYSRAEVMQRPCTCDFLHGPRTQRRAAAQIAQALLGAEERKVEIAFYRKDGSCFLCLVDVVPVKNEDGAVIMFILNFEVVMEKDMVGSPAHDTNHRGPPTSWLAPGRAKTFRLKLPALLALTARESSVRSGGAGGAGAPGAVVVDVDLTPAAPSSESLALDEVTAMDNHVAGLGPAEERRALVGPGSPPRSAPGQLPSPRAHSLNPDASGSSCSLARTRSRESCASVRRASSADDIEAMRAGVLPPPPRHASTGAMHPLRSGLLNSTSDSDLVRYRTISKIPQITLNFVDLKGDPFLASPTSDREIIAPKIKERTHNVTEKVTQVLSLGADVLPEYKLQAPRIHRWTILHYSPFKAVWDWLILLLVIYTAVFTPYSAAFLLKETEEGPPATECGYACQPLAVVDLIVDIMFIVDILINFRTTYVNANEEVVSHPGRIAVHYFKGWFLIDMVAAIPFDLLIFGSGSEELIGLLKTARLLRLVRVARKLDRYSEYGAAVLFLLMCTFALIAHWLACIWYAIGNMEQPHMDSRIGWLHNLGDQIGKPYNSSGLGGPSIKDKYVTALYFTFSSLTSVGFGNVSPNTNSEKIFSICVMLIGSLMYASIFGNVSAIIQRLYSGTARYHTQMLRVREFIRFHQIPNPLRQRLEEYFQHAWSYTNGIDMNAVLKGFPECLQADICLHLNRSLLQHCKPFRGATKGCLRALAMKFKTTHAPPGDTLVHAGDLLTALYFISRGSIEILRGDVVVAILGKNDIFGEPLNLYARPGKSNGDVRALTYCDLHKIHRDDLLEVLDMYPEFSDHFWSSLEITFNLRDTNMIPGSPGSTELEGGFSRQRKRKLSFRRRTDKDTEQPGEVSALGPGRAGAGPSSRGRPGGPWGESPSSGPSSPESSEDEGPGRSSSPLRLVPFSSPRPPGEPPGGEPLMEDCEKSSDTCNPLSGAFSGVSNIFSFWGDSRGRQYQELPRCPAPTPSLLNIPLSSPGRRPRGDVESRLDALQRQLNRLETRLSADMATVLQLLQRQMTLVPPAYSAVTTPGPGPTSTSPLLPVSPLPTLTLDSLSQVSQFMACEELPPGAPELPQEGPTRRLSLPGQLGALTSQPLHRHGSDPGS
row,SMILES,"hERG current change (%, negative = inhibition) at 10uM [%]"
1,N#Cc1nc(-c2ccccc2)oc1N1CCC(C(N)=O)CC1,9.26
2,Cc1cc(C)nc(/N=C(\N)Nc2ccccc2-c2ccccc2)n1,-43.2
3,COc1ccc(NC(=O)C2CCCN(c3nccc(C)n3)C2)cc1 (stereo not drawn),-3.13
4,COC(=O)c1cc2c(ccn2C)n1C,19.5
5,CC(C)NC(=O)c1sc2nc3c(c(-c4cccs4)c2c1N)CN(C)CC3,-25.8
6,CCCOc1ccc(C2c3c(oc4ccccc4c3=O)C(=O)N2CCCN2CCOCC2)cc1 (stereo not drawn),-6.76
7,COCC(=O)N1CCCC(N(C)CCc2ccc(OC)c(OC)c2)C1 (stereo not drawn),8.28
8,Cc1cc(C(=O)N2CCN(c3ccccc3)CC2)c(C)o1,-1.46
9,O=C(C1CCN(C2CCN(Cc3ccc4c(c3)CCO4)CC2)CC1)N1CCCC1,-43
10,CCCNc1c(NS(=O)(=O)c2ccc(C(C)(C)C)cc2)c(=O)oc2ccccc12,10.8
11,COc1cccc(C(=O)NCCN2CCN(c3ccc(Cl)cc3)CC2)c1,-49.8
12,Cc1cc(C)n(-c2ncc(-c3ccccc3)nn2)n1,-36.4
13,Cc1ccc2c(O)c(C)c(=O)[nH]c2n1,24.3
14,COc1cc2c(cc1OC)C(C(=O)N1CCN(c3ccccc3)CC1)C(c1cccs1)N(C)C2=O (stereo not drawn),-68.1
15,O=C(O)C(=O)O.OC(COCc1ccc(Cl)cc1)CN1CC=C(c2ccccc2)CC1 (stereo not drawn),-77.2
16,Cc1ccc(C(=O)NCC(c2ccco2)N2CCc3ccccc3C2)cc1C (stereo not drawn),-5.02
17,Cc1ccc(C)c(CN2CCC(CNC(=O)Nc3ccc(Br)cc3F)CC2)c1,-73.4
18,FC(F)Oc1ccccc1/C=N/Nc1nc2ccccc2o1,33.5
19,Cc1ccc(C(C)C)c(OCCCN2C(=O)NC(C)(C)C2=O)c1,-14.3
20,CC(=O)CSc1nnc(-c2ccco2)n1-c1ccccc1,-11.7
21,CCCC[C@@H]1C[C@H]1[C@@H](NC(=O)c1ccco1)c1ccc(C(=O)OC)cc1,-34
22,Cc1ccc(NC(=O)C(=O)NCCN2CCN(S(C)(=O)=O)CC2)cc1,19.6
23,NC(=O)C1CCN(C(=O)COc2ccc3ccccc3c2)CC1,18.2
24,COCC1CCCCN1C(=O)c1cccc(OC2CCN(S(C)(=O)=O)CC2)c1 (stereo not drawn),14.7
